# Most compounds without a hit are left out; they make up all but 19% or so of the library.
# TDP1 cell CPT: qHTS for Inhibitors of human tyrosyl-DNA phosphodiesterase 1 (TDP1): qHTS in cells in presence of CPT; Potency, µM (top dose mostly 46.2 µM), without a hit: at the top dose activity change, negative = growth inhibition, most hits filed as inhibitors; actives 12% (n = 420,000); AID 686979, 2013; chicken DT40 Tdp1-/-;hTDP1 cells + 20 nM CPT, ATP luminescence, 48 h; further: nearly all actives have a fitted effect of over 55% in size
#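 Cell growth measured by CellTiter-Glo luminescence after a minimum 48 h, 37 C compound exposure with 20 nM CPT in Tdp1-knockout DT40 cells stably expressing hTDP1, seeded 400/well; qHTS titration format.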
# VP16 counter: VP16 counterscreen qHTS for inhibitors of ROR gamma transcriptional activity | actives 3.5% (n = 310,000) | Drosophila S2 Gal4-VP16 UAS-luciferase, luminescence, 20 h | Potency, µM (doses to about 53.6 µM), for the others: at the highest dose activity, negative = inhibition, usual class: inhibitors;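 further: Gal4-VP16 expression switched on by copper sulfate through the metallothionein promoter; nearly all actives have a fitted effect of over 50% in size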
# DT40 TDP1 no CPT: qHTS for Inhibitors of human tyrosyl-DNA phosphodiesterase 1 (TDP1): qHTS in cells in absence of CPT | Potency, µM (series often up to 46.2 µM), inactives show top-dose activity change, negative = growth inhibition, most hits filed as inhibitors | actives 15% (n = 420,000) | DT40 Tdp1-/- hTDP1 cells, no CPT, ATP luminescence, 48 h; further: nearly all actives have a fitted effect of over 55% in size
#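 DT40 Tdp1-/-;hTDP1 cells, no CPT (DMSO vehicle only), 400 cells/well; compounds pin-transferred; ≥48 hr, 37 °C; CellTiter-Glo 30 min RT dark, luminescence read.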
# RORgamma inh: qHTS for inhibitors of ROR gamma transcriptional activity; Drosophila S2 Gal4-RORgamma UAS-luciferase reporter, 20 h; Potency, µM (doses to about 53.6 µM), for inactives: top-dose activity change, negative = inhibition, actives largely listed as inhibitors; actives 5.4% (n = 310,000); AID 2551, 2010; further: nearly all actives have a fitted effect of over 60% in size
# Target sequence (P51450 whole entry, looked up, the tested form may be a part): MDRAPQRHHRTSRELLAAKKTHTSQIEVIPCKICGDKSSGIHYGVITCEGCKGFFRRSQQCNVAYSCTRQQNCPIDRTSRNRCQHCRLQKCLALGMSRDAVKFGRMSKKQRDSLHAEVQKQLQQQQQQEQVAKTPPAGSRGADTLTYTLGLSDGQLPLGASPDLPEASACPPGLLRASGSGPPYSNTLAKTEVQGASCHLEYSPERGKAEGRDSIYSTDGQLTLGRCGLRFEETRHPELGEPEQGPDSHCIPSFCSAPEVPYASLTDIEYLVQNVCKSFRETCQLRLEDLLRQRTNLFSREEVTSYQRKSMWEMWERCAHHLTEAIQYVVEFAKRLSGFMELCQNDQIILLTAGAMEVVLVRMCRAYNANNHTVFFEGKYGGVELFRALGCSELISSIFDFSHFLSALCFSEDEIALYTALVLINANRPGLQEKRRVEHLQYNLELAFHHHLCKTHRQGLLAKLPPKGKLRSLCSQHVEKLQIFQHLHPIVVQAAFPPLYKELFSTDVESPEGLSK
#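 Luminescence from a UAS-regulated Photinus luciferase reporter in stably transfected Drosophila Schneider cells is measured; decreased signal marks ROR gamma inhibition. Fusion expression is induced by 700 uM copper sulfate for 20 hr.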
# TDP1 inh: qHTS Assay for Inhibitors of Tyrosyl-DNA Phosphodiesterase (TDP1); recombinant TDP1, AlphaScreen DNA substrate cleavage; Tyrosyl-DNA phosphodiesterase 1 (Homo sapiens), Q9NUW8; actives 0.28% (n = 350,000); Potency, µM (series often up to 130 µM), without a hit: at the top dose activity change, negative = inhibition, usual class: inhibitors; further: nearly all actives have a fitted effect of over 40% in size
#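 Enzyme-compound mixtures sat 15 min at room temperature, followed by a 5 min reaction with 15 nM final substrate and 10 min with AlphaScreen beads. Recombinant human Tdp1 was used at 1 nM final.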
# * hit, by the source's call; ? = inconclusive; · = no result shown; [ ] = dose if it differs, or a comment. The call rests on the fitted dose curve; in most records, active means well fitted curve in the direction sought with a large enough effect; inconclusive means small, poorly fitted or top-dose-only effect, or another doubt; inactive means no such curve, though single readings can be large; an effect the other way counts as inactive or inconclusive. On the % scale 0 is the no-effect control and ±100 the full control effect; potency means the concentration at half of the fitted maximal effect.
SMILES,TDP1 cell CPT,VP16 counter,DT40 TDP1 no CPT,RORgamma inh,TDP1 inh
CCOc1cc(/C=N/n2c(COc3ccccc3)n[nH]c2=S)ccc1O,-18%,?,?,5µM*,·
CCN(C(=O)c1cc2c(=O)n3ccccc3nc2n1CCCOC)C1CCCCC1,?,-4%,?,26%,-1%
Cc1ccc2ccccc2c1C(O)c1ncc(-c2ccc(Cl)cc2)[nH]1 (centres undefined),?,·,8.2µM*,·,·
CCCc1ccc(-c2ccc(C(=O)O)cc2)nc1,5%,?,-6%,?,5%
O=C(CCS(=O)(=O)c1ccccc1)Nc1nc(-c2ccccn2)cs1,18µM*,·,13µM*,·,·
Cc1ccccc1Nc1c(-c2cccs2)nc2cccc(C)n12,15µM*,·,13µM*,·,5%
CCOC(=O)C1=C(COC(=O)COc2ccc(C#N)cc2)NC(=O)NC1C (centres undefined),9%,0%,16µM*,-1%,-1%
O=C(CSc1nc2[nH]c(=O)cc(O)c2s1)NCCc1ccccc1,-6%,·,-1%,·,0%
CCOC(=O)c1ccc(Nc2cc(C)nc(C)c2C(=O)OCC)cc1,?,-1%,18µM*,-7%,5%
CC1Cc2ccccc2N1CC(=O)NC(=O)NC1CCCCC1 (centres undefined),18µM*,7%,-17%,19%,3%
CCc1noc(C)c1C(=O)Nc1nc(-c2cc(OC)ccc2OC)cs1,?,·,21µM*,·,-9%
CC(C)ON(C(C(=O)NO)C(C)C)S(=O)(=O)c1ccc(-c2ccccc2)cc1 (centres undefined),·,?,·,10µM*,11%
O=C(CCc1c[nH]c2ccccc12)N1CCCCCCC1,?,6%,?,16%,9%
CC1(C)Cc2c(c(=S)nc(-c3ccccc3)n2CCOCCO)CO1,?,-3%,-17%,2%,-2%
CC(=O)CSc1nc2ccccc2o1,-9%,-1%,-22%,-2%,0%
Cc1cccc(N2CCN(C(=O)CNC(=O)C3CCCCC3)CC2)c1C,18µM*,·,?,·,0%
O=[N+]([O-])c1ccc(NCCCN2CCOCC2)c([N+](=O)[O-])c1,24%,5%,-24%,4%,2%
Cc1c(C(=O)NCCCc2ccncc2)cnn1-c1nccc(-c2ccccc2F)n1,-7%[9.04 µM],·,18µM*,·,·
COc1ccc([C@@H]2Sc3cc(OC)ccc3N(CCN(C(C)C)C(C)C)C(=O)[C@H]2OC(C)=O)cc1,21µM*,-13%,?,41%,-1%[56.1 µM]
Cc1ccc(-c2cc(-c3ccc(F)cc3)n[nH]2)c(O)c1,?,7.1µM*,?,5.6µM*,5%
CC(=O)OC1CC(C)(C)N(OC(=O)c2ccccc2)C(C)(C)C1,?,17%,21µM*,-37%,-5%
S=C(Nc1ccccc1)Nc1ccc(Cl)cn1,23µM*,-14%,5.8µM*,3%,-8%
Cc1c(C(=O)Nc2ccc(S(=O)(=O)Nc3ncccn3)cc2)oc2ccc(F)cc12,-2%,3%,-4%,22%,1%
Cc1oc(-c2ccccc2Cl)nc1CN1CCCCC1c1cccnc1 (centres undefined),-18%,10%,-27%,-18%,0%
COCCNc1nc(NCc2ccc(C)cc2C)c2sccc2n1,15µM*,·,15µM*,·,·
SMILES,TDP1 cell CPT,VP16 counter,DT40 TDP1 no CPT,RORgamma inh,TDP1 inh
O=C(/C=C/c1ccccc1Cl)Nc1ccccc1,-28%,?,-19%,2µM*,4%
CC(C)C(CCNCc1ccccn1)c1ccc(Cl)cc1 (centres undefined),?,-11%,13µM*,?,·
CCS(=O)(=O)c1nc(S(=O)(=O)c2ccc(C)cc2)c(N2CCCC2)s1,-10%,7%,14%,17%,1%
CCCCN1C(=O)c2[nH]nc(-c3ccccc3O)c2C1c1ccc(OCc2ccccc2)c(OC)c1 (centres undefined),?,·,21µM*,·,9%
Cc1ccc(S(=O)(=O)NC(=O)c2ccccc2)cc1C(C)C,-2%,4%,-7%,18%,-3%
O=C(NC(=S)Nc1ccc2[nH]c(=O)[nH]c2c1)c1ccccc1Cl,4%,5%,-25%,-1%,2%
COc1ccc(C(CNCC(O)COc2c(C)ccc(C)c2C)N(C)C)cc1 (centres undefined),26µM*,15%,12µM*,-28%,·
CCOC(=O)Cc1csc(NC(=O)c2ccncc2)n1,?,-10%,?,15%,3%
COc1cccc(CNC(=O)CCc2nnc3ccc(NCCCN4CCCC4=O)nn23)c1,1%,-7%,5%,-24%,0%
Cc1ccc2nc(NC(=O)CSCC(=O)OCC(=O)c3ccccc3)sc2c1,-12%,2.2µM*,-6%,5µM*,8%
CCN(CC(=O)Nc1c(F)cccc1F)C(=O)COc1ccc2c(C)cc(=O)oc2c1,0%,-3%,-10%,2%,2%
COc1ccc2c(c1OC)C(=O)OC2[C@H]1c2c(cc3c(c2OC)OCO3)CCN1C (some centres undefined),·,-1%[17 µM],·,-18%[16.9 µM],9%[21 µM]
Cc1nnn(-c2nonc2N)c1C(=O)N/N=C/c1ccccc1O,4.1µM*,2.8µM*,4.6µM*,1.3µM*,-1%
COCCNC(=O)CCC1CCN(Cc2cccc(-c3ccc(C)o3)c2)CC1,-14%,28%,-1%,-17%,·
CSc1nnc(NC(=O)c2ccc3c(c2)OCO3)s1,-19%,4.5µM*,-6%,2.5µM*,1%
CCNc1cc(Nc2c(C)n(C)n(-c3ccccc3)c2=O)c([N+](=O)[O-])c2nonc12,-3%,-2%,0%,25%,5%
COc1ccc(CN(C)CCCn2cnc(C(=O)Nc3ccc(C)c(C)c3)n2)cc1OC,-27%,·,?,·,·
CN1/C(=C\C(=O)CSc2nncn2C)C(C)(C)c2ccccc21,17%,-7%,-5%,9%,3%
CN(c1ccc(C(=O)N2CCN(Cc3ccccc3)CC2)cc1)S(=O)(=O)c1ccc(Cl)cc1,?,-8%,16µM*,?,7%
CCCCCCCCn1c(=O)c(C(=O)OC)c(N)c2ccccc21,1.3µM*,4.5µM*,3.3µM*,3.2µM*,4%
O=C(Cn1sc2ccccc2c1=O)Nc1ccc(F)cc1,2.9µM*,·,2.1µM*,·,·
CCCCOC(=O)C1=C(C)NC(=O)NC1c1ccc(N(C)C)cc1 (centres undefined),-2%,-2%,?,?,5%

# Assay outcomes (PubChem)
